PubChem BioAssay AID1851 (National Center for Advancing Translational Sciences (NCATS), 2009)
In all, about 16,000 compounds went through this assay and about 5,100 (32%) were called active. Roughly 25% stayed inconclusive and do not appear here. This is one part of the list. Values without a mark were called inactive. Calls follow the shape of the dose curve; as a rule, active = well fitted curve in the direction sought with a large enough effect; inconclusive = small, poorly fitted or top-dose-only effect, or effect the other way; inactive = no such curve, though single readings can be large or run the other way.

target: Cytochrome P450 3A4 (Homo sapiens) (UniProt P08684); test: Cytochrome panel assay with activity outcomes; conditions: recombinant CYP, pro-luciferin dealkylation, luminescence, p450-cyp3a4; series mostly up to 57.1 µM; activity, negative = inhibition: at the top concentration
% is scaled to controls: 0 for no effect and ±100 for the full control effect.

Chain of Cytochrome P450 3A4 (Homo sapiens) (P08684 whole entry, looked up): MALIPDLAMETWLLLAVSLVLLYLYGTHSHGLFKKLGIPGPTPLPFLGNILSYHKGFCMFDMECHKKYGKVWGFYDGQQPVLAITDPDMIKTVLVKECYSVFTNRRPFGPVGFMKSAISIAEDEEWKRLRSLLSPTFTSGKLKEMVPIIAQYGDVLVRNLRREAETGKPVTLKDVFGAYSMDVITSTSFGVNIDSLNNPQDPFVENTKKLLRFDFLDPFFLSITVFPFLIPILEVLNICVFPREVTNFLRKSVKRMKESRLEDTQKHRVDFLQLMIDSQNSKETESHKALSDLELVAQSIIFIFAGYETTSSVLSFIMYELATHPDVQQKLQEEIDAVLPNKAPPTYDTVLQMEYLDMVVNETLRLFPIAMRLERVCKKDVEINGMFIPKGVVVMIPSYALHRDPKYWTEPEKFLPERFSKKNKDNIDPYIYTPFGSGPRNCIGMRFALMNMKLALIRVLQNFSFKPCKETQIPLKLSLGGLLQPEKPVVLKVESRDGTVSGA

Row | SMILES | activity, negative = inhibition | AC50
1 | C[C@@]12CC[C@H](O[C@@H]3O[C@H](CO)[C@@H](O)[C@H](O)[C@@H]3O)C[C@@H]1CC[C@H]1[C@H]2CC[C@@]2(C)[C@@H](C3=CCOC3=O)CC[C@]12O | 0.209% [at 11.4 µM] | –
2 | N[C@H](Cc1o[nH]c(=O)c1Cl)C(=O)O | -20.3% | –
3 | CCSCC[C@H](N)C(=O)O | 5.54% [at 11.4 µM] | –
4 | Cc1cc[c]([Sb]2[O][C@H]([C@H](O)[C@H](O)C(=O)O)[C@@H](CO)[O]2)cc1 | 0.934% [at 11.4 µM] | –
5 | OC(Cn1c2ccccc2c2ccccc21)C[n+]1ccccc1 (stereo unspecified) | -1.96% [at 2.29 µM] | –
6 | Cn1c(O)c(C(=N)COc2ccccc2)c(=O)n(C)c1=O | -18.1% | –
7 | CC1=C(C)[N+](=O)C2(O)CCCCC2(C)N1[O-] (stereo unspecified) | -0.437% | –
8 | CC(C(=O)c1c[nH]c2ccccc12)N1CCSCC1 (stereo unspecified) | -1.61% [at 2.29 µM] | –
9 | CCCOc1ccc2[nH]cc(C3=CCNCC3)c2n1 | – | 2.51 µM (active)
10 | N=C1c2ccccc2CN1NC(=O)c1ccc(F)cc1 | -6.32% | –
11 | C=C[C@@H]1CN2CC[C@H]1C[C@H]2[C@H](O)c1ccnc2ccccc12 | -1.79% [at 11.4 µM] | –
12 | NCCc1c[nH]c2ccc(OC(=O)C(=O)O)cc12 | -35.7% [at 11.4 µM] | –
13 | C1C[C@@H]2CN(CCCN3CCOCC3)[C@@H](C1)O2 | -5.91% [at 11.4 µM] | –
14 | C=C(C)[C@H]1CN[C@H](C(=O)O)[C@@H]1CC(=O)O | -13.9% | –
15 | Nc1ccc(CCN2CCN(c3cccc(C(F)(F)F)c3)CC2)cc1 | – | 7.94 µM (active)
16 | O=C1CN=C(c2cccs2)c2c(sc3c2CCCC3)N1 | – | 15.8 µM (active)
17 | CS(=O)(=O)N1CCCC(C(=O)N2CCC3(CC2)OCCO3)C1 (stereo unspecified) | 1.72% [at 2.29 µM] | –
18 | C(=C/c1ccccc1)/CN1CCN(CCOC(c2ccccc2)c2ccccc2)CC1 | -20.7% | –
19 | Cc1ccc(S(=O)(=O)NCC2CCC(C(=O)N3CCC4(CC3)OCCO4)CC2)cc1 (stereo unspecified) | – | 15.8 µM (active)
20 | NC(=O)CN1C[C@@H](O)CC1=O | -2.79% | –
21 | Cc1ccc2cc3cc(C(=O)N4CCC5(CC4)OCCO5)oc3nc2c1 | -25.1% | –
22 | COc1ccc2[nH]c(C(=O)c3ccccc3)cc2c1 | – | 7.94 µM (active)
23 | NS(=O)(=O)c1ccc(-c2ccc([As](=O)(O)O)cc2)cc1 | -4.52% [at 11.4 µM] | –

Row | SMILES | activity, negative = inhibition | AC50
24 | C[C@H](OP(=O)(O)O)[C@H](N)C(=O)O | -9.79% [at 11.4 µM] | –
25 | CCC1C(=O)OCC1Cc1cncn1C (stereo unspecified) | – | 15.8 µM (active)
26 | CCCC(=O)Nc1ccc(N2CCN(CC)CC2)c(Cl)c1 | -2.29% | –
27 | COc1cc(CCN)c(OC)c(OC)c1 | -5.19% [at 11.4 µM] | –
28 | N[C@@H](CCCCP(=O)(O)O)C(=O)O | -5.86% | –
29 | C[C@]12CC[C@@H]3[C@H](CCC4=CC(=O)CC[C@]43C)[C@]1(O)CC[C@@]2(O)C(=O)CO | -0.348% [at 11.4 µM] | –
30 | O=P(O)(O)CCP(=O)(O)O | 6.5% [at 11.4 µM] | –
31 | CC[C@H]1CN2CC[C@@H]1C[C@H]2[C@@H](O)c1ccnc2ccc(OC)cc12 | 8.8% [at 25.6 µM] | –
32 | Cc1ccc2c(c1)C1CN(C)CCC1N2C(=O)Nc1cccc(Cl)c1 (stereo unspecified) | -26.5% | –
33 | Cc1c(C(=O)c2ccc3ccccc3c2)c2cccc3c2n1[C@H](CN1CCOCC1)CO3 | – | 7.94 µM (active)
34 | CC(O)(CS(=O)(=O)c1cccc(C(F)(F)F)c1)C(=O)Nc1ccc(C(F)(F)F)cc1 (stereo unspecified) | – | 1.41 µM (active)
35 | O=P(Nc1c(Cl)cccc1Cl)(c1ccccc1)c1nc2c(s1)CCCC2 (stereo unspecified) | – | 11.2 µM (active)
36 | OC(c1ccccc1)(c1ccccc1)C1CCCN1 (stereo unspecified) | -2.76% [at 2.29 µM] | –
37 | C[C@]1(O)CC[C@H]2[C@@H]3[C@@H](O)CC4=CC(=O)CC[C@@]4(C)[C@H]3CC[C@]21C | -2.12% [at 11.4 µM] | –
38 | CC(C)CCn1c(N)c(C(=O)NCc2cccs2)c2nc3ccccc3nc21 | -19.7% [at 2.29 µM] | –
39 | O=C(O)c1cc[c]([Hg][S]c2ncnc3nc[nH]c23)cc1 | -15.7% [at 11.4 µM] | –
40 | C[N+]1([O-])[C@H]2CC[C@H]1CC(OC(=O)[C@@H](CO)c1ccccc1)C2 (stereo partly specified) | -2.26% [at 11.4 µM] | –
41 | CC(C)NP(=O)(NC(C)C)OP(=O)(NC(C)C)NC(C)C | -11% | –
42 | NCCc1ccc(O)cc1 | -2.1% | –
43 | Cc1nc(N)sc1CCN | -5.83% | –
44 | Ic1cncc(OC[C@@H]2CCN2)c1 | -28.9% | –
45 | C[C@@]12CCC(=O)C=C1C=C[C@H]1[C@H]3CC[C@](O)(CCC(=O)O)[C@]3(C)CC[C@@H]12 | -2.78% [at 25.6 µM] | –
46 | CN(C)C=C1C(=O)N(C2CCCCC2)C(=O)N(C2CCCCC2)C1=O | -29.6% | –
